From PubChem
MARV entry inh = inhibitors of Marburg virus binding or cell entry. Marburg virus pseudotyped entry inhibition, cell reporter. Potency, µM (titrated, usually from 37.8 µM), without a hit: at the highest dose activity change, negative = inhibition, actives largely listed as inhibitors. 300,000 compounds, 1.8% hits. AID 540276; calls by dose curve; tested in HEK293 cells; further: potency means the concentration at half of the fitted maximal effect
FMDV antiviral = blocks foot and mouth disease virus | FMDV antiviral cell-based qHTS | Potency, µM (doses to about 57.9 µM), inactives show at the highest dose activity change, negative = inhibition, actives largely listed as inhibitors | 410,000 compounds, 1.2% hits; calls by dose curve; tested in HEK293T cells; further: read-out not given here; potency means the concentration at half of the fitted maximal effect; nearly all actives have a fitted effect of over 45% in size
HCV inh = blocks hepatitis C virus; Potency, µM (series often up to 41.8 µM), without a hit: top-dose activity change, negative = inhibition, hits mostly inhibitors; Huh7.5.1 HCVcc-Cre infection, luciferase reporter, 44 h; 340,000 compounds, 3.4% hits; AID 651820; active means well fitted inhibition curve with a large enough effect; inconclusive means small, poorly fitted or top-dose-only effect, or another doubt; inactive means no such curve, though single readings can be large or run the other way; further: potency means the concentration at half of the fitted maximal effect
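After 44 h co-culture of compound, cells and HCVcc-Cre (~0.5 moi), substrate is added for 15 min at room temperature and luciferase measured over 15 sec. Cells were seeded at 1,000/well and pre-cultured 4 h.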
HCMV inh = blocks human cytomegalovirus replication; activity change, negative = inhibition, % at 57.5 µM; AID 1259415; 410,000 compounds, 4.5% hits; HFF cells, HCMV-luciferase reporter, 72 h; active compounds read low; in the data active means activity change below about -60%; inconclusive means no clear call, values can overlap the other calls; inactive means above about -39%
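Human foreskin fibroblasts infected with luciferase-reporter HCMV at MOI 1 PFU/cell, compounds at two doses. Luciferase measured 72 h post infection; normalized to buffer-only basal and Salinomycin (10uM) controls.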
LASV entry inh = Lassa virus entry inhibition; Lassa virus pseudotype entry inhibition, cell reporter; Potency, µM (highest dose often 37.9 µM), without a hit: at the highest dose activity change, negative = inhibition, actives largely listed as inhibitors; 300,000 compounds, 1.2% hits; AID 540256; calls by dose curve; tested in HEK293 cells; further: potency means the concentration at half of the fitted maximal effect; nearly all actives have a fitted effect of over 50% in size
* marks the source's active call; other numbers are inactive results; ? = inconclusive; · = no result shown; + = active, no number; ! = not confirmed by another sample; [ ] = remark or other dose. A selection: hits, their analogues and other compounds. The true share with any hit is near 7.9%. On the % scale 0 is the no-effect control and ±100 the full control effect.

SMILES	MARV entry inh	FMDV antiviral	HCV inh	HCMV inh	LASV entry inh
CC[C@]12c3[nH]c4ccc(Cl)cc4c3CCN1C(=O)[C@@H](CC(=O)NC(C)(C)C)C[C@@H]2C(=O)N1CCN(C(=O)c2ccco2)CC1	·	-16%	16%	-14	·
CCCCn1c(=N)n(CC(=O)c2ccc([N+](=O)[O-])cc2)c2ccccc21	·	·	·	-104*	·
O=C1c2ccccc2OC2(C=Cc3ccccc3O2)N1Cc1ccccc1 (stereo unspecified)	?	-16%	?	-5	-12%
COCC1CCCCN1C(=O)c1ccc(OC2CCN(CCc3ccccc3)CC2)cc1 (stereo unspecified)	·	-9%	-8%	0	·
CCC(=O)c1ccccc1OCC(=O)Nc1c(C)cccc1C	4%[46.1 µM]	-15%	4%	46	-2%
CCOc1ccc(Cn2nnc(-c3ccc(S(C)(=O)=O)cc3)n2)cc1OCC	·	?	2%	34	·
CCC(C)NC(=O)Nc1ccc(F)c(Cl)c1 (stereo unspecified)	11%[46.1 µM]	44%	-23%	-62*	-3%
Nc1ncnc2c1ncn2[C@@H]1O[C@H](COP(=O)(O)OP(=O)(O)OP(=O)(O)O)[C@@H](O)[C@H]1O	·	-16%	0.56µM*	·	·
O=C(COc1ccccc1)Nc1c(C(=O)N2CCC(N3CCCCC3)CC2)oc2ccccc12	·	47%	-26%	-70*	·
CCOC(=O)N1CCN(C(=O)C(C)N(c2ccc(Oc3ccccc3)cc2)S(C)(=O)=O)CC1 (stereo unspecified)	-26%	?	?	-65*	-28%
OCC(Cc1ccccc1)NCc1ccccc1C(F)(F)F (stereo unspecified)	?	-20%	6%	10	18%
COc1ccc(-c2sc3cc(OC)c(OC)cc3c2C#CC2(O)CCCCC2)cc1	·	-21%	16µM*	9	·
O=[N+]([O-])c1ccc2c(c1)c1ccccc1n2CCO	-18%[14.2 µM]	-13%	-35%	-11	3%
Nc1nc(SCC(=O)Nc2ccc([N+](=O)[O-])cc2Br)n[nH]1	-21%	-11%	-9%	10	-1%
COC(=O)c1cccc(NC(=O)Nc2ccc(Cl)c(Cl)c2)c1	20%	-22%	·	-101*	33%[14.3 µM]
COC(=O)c1ccc(NC(=O)Nc2ccc(F)cc2)cc1	0%	-5%	?	40	2%
COc1cc(C(=O)ONC(=O)c2ccc(OC(F)F)cc2)cc(OC)c1OC	?	-19%	-8%	0	9.2µM*
CCN(CC)CCn1c2c(c(SCC(=O)Nc3cccc4ccccc34)nc1=O)CCC2	?	-6%	-11%	-6	23%
COc1cc(/C=C/C(C)=NNc2ccccc2)ccc1O	?	3%	?	-61*	-27%[46.1 µM]
O=C(NCCCNC(=O)c1ccco1)c1cccc(F)c1	2%[46.1 µM]	6%	-1%	51	?
Nc1ncnc2c1ncn2C1OC(COP(=O)(O)O)C(O)C1O (stereo unspecified)	·	5%	7%	101	·
COc1ccc([C@H]2CC(=O)C=C(c3cc(C)ccc3OC)C2)cc1	·	-8%	7.9µM*	-1	·
O=C(Nc1c(C(=O)N2CCC(N3CCCCC3)CC2)oc2ccccc12)c1ccc(F)cc1	·	24%	13µM*	-31	·
O=C(Nc1ccc(F)cc1F)Nc1csc2ccccc12	?	7%	?	-18	?
c1ccc(CNc2ncnc3ccccc23)cc1	?	?	?	-97*!	?
SMILES	MARV entry inh	FMDV antiviral	HCV inh	HCMV inh	LASV entry inh
Cc1cc(C)c(NC2=NCCS2)cc1C	·	-15%	·	-89*	·
CCc1nc(SCC(=O)c2ccc(Cl)s2)c2oc3ccccc3c2n1	?	-10%	?	·	18%
O=C(COc1coc(CN2CCN(c3ccccc3)CC2)cc1=O)Nc1ccc(F)cc1	17%	-22%	?	-83*	-21%
C[C@]12CCC(=O)C[C@@H]1CC[C@@H]1[C@@H]2CC[C@]2(C)[C@@H](O)CC[C@@H]12	·	?	-10%	-61*	·
COc1ccc([N+](=O)[O-])cc1N(CC(O)CN(C)C)S(=O)(=O)c1ccccc1 (stereo unspecified)	-24%	-5%	4%	-27	0%
COc1cc(OC)c(C(=O)/C=C/c2ccc(OCc3ccccc3)c(OC)c2)c(OC)c1	11µM*	?	?	?	?
O=C(CSc1ccncc1)NCC1Cc2cccc(-c3cncnc3)c2O1 (stereo unspecified)	·	3%	·	·	·
O=c1cccc(-c2cccc3ccccc23)o1	·	10%	·	1	·
CC[C@@]1(c2ccccc2OC)ON(c2ccccc2C(F)(F)F)C1=O	·	32µM*	?	?	·
COc1cc(=O)n2c(c1C(=O)NC(C)c1ccco1)CCN(C(=O)c1[nH]c(C)cc1C)CC2 (stereo unspecified)	·	-7%	·	·	·
Cc1cccc(C(=O)N2CCC(=O)N(C(COCc3cccc(Cl)c3)Cc3ccccc3)CC2)c1 (stereo unspecified)	-8%	47%	4%[8.37 µM]	15	8.2µM*
O=C(CSc1ncn[nH]1)Nc1ccccc1Sc1ccc(Cl)cc1	-12%	16µM*	?	?	?
CCc1cccc(C)c1NC(=S)NCc1ccc2c(c1)cc(C)n2C	?	-13%	?	-91*	?
O=C(N/N=C/C(Br)=C\c1ccccc1)c1ccc2nc[nH]c2c1	?	8%	?	-76*	-23%
N#Cc1c2ccc([N+](=O)[O-])cc2[n+]([O-])n1-c1ccccc1	·	·	1.6µM*	+	·
Cc1ccc(/C=N/Nc2ccc3ccccc3n2)o1	1.3µM*	-17%	-30%	-79*	5µM*
CC(=O)Oc1cc2c(cc1Cl)C1(CC(c3ccccc3Cl)O2)CC(C)(C)NC(=S)N1 (stereo unspecified)	?	?	10µM*	-38	?
COc1cc(NC(=O)C(CC(C)C)NS(=O)(=O)c2ccc3c(c2)CCCC(=O)N3)cc(OC)c1 (stereo unspecified)	·	1%	·	14	-22%[46.1 µM]
COCCn1c(SCC(=O)/C=C2\N(C)c3ccccc3C2(C)C)nnc1-c1ccncc1	-38%	?	?	-75*	?
CCc1nc(SCCO)c2oc3ccccc3c2n1	14%	-23%	10µM*	36	16%
c1ccc(CNc2nc(N3CCN(Cc4ccccc4)CC3)nc3ccccc23)cc1	?	?	?	-17	?
Cc1cccc(C(=O)N2CCC(=O)N(C(COCc3ccc(Cl)cc3)Cc3ccccc3)CC2)c1 (stereo unspecified)	-4%	?	?	-20	10µM*
Cc1ccc(Cn2c(=N)n(CC(=O)c3ccc([N+](=O)[O-])cc3)c3ccccc32)cc1	?	?	?	-92*	-21%
CCC(=O)Nc1ccc(C(=O)NNC(=O)CCCCC(=O)NNC(=O)c2ccc(NC(=O)CC)cc2)cc1	·	-16%	·	-6	·
CSc1ccccc1NC(=O)c1ccc(N2CCCC2=O)cc1	·	41%	-24%	-13	·
COc1ccc2[nH]cc(/C=C/c3cc[n+](C)cc3)c2c1	·	-7%	7.9µM*	-92*	·
CCc1ccc(-n2nc(C)c3c2NC(=O)CSC3c2ccc(C(=O)OC)cc2)cc1 (stereo unspecified)	2%[46.1 µM]	?	·	-2	11%[46.1 µM]
COC(=O)CC=C[C@@H](C)[C@@H](C=NOC[C@@H](O)COCc1ccco1)OC	-14%[14.2 µM]	·	·	·	·
